This is a sample that favours compounds with a hit; in the whole collection about 19% have one here.
RORgamma inh – blocks mouse ROR gamma transcriptional activity | 310,000 compounds, 5.4% hits | P51450 | Drosophila S2 Gal4-RORgamma UAS-luciferase reporter, 20 h | AID 2551 | Potency, µM (series often up to 53.6 µM), most hits filed as inhibitors; also: nearly all actives have a fitted effect of over 60% in size
Target sequence (P51450 whole entry, looked up, the tested form may be a part): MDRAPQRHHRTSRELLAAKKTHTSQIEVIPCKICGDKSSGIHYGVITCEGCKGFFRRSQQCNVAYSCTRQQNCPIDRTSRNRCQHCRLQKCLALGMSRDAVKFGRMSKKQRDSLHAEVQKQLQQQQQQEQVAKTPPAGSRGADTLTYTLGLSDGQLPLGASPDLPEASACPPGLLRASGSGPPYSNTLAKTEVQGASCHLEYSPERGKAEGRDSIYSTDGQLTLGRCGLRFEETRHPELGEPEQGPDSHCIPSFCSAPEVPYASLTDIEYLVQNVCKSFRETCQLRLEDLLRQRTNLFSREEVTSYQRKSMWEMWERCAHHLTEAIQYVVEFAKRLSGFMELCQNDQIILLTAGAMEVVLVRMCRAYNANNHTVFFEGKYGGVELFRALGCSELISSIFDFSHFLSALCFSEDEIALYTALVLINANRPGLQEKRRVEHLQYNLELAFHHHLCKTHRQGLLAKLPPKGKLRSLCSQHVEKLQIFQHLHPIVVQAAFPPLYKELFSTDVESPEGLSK
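Drosophila Schneider cells stably carrying a metallothionein-driven Gal4 DBD–ROR gamma fusion and a UAS-Photinus luciferase reporter were exposed to compound for 1 hr, then induced with copper sulfate (700 uM final) for 20 hr at ambient temperature before luminescence reading.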
TDP1 block – blocks human tyrosyl-DNA phosphodiesterase 1. Q9NUW8. recombinant TDP1, AlphaScreen DNA substrate cleavage. Potency, µM (titrated, usually from 130 µM), actives largely listed as inhibitors. 350,000 compounds, 0.28% hits; also: nearly all actives have a fitted effect of over 40% in size
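Signal: AlphaScreen proximity between streptavidin donor and anti-FITC acceptor beads on intact substrate. Reaction: Tdp1 1 nM, substrate 15 nM final, 5 min RT after 15 min compound preincubation.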
TDP1 cell noCPT – qHTS for Inhibitors of human tyrosyl-DNA phosphodiesterase 1 (TDP1): qHTS in cells in absence of CPT. Potency, µM (doses to about 46.2 µM), usual class: inhibitors. DT40 Tdp1-/- hTDP1 cells, no CPT, ATP luminescence, 48 h. 420,000 compounds, 15% hits; also: nearly all actives have a fitted effect of over 55% in size
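Chicken DT40 Tdp1-/- cells stably complemented with human TDP1 were seeded at 400 cells/well with DMSO in place of 20 nM camptothecin. After compound pinning, cells grew at least 48 hr at 37 °C; viability read by CellTiter-Glo luminescence.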
Gal4-VP16 FLuc – inhibits Gal4-VP16 luciferase reporter, ROR gamma counter-screen; Drosophila S2 Gal4-VP16 UAS-luciferase, luminescence, 20 h; Potency, µM (titrated, usually from 53.6 µM), actives largely listed as inhibitors; 310,000 compounds, 3.5% hits;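 also: Gal4-VP16 expression switched on by copper sulfate through the metallothionein promoter; nearly all actives have a fitted effect of over 50% in size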
DT40 TDP1 CPT – DT40-hTDP1 cell growth loss with CPT. 420,000 compounds, 12% hits. AID 686979. Potency, µM (top dose mostly 46.2 µM), actives largely listed as inhibitors. chicken DT40 Tdp1-/-;hTDP1 cells + 20 nM CPT, ATP luminescence, 48 h; also: nearly all actives have a fitted effect of over 55% in size
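Chicken DT40 Tdp1-/- cells stably complemented with human TDP1 were seeded at 400 cells/well in medium containing 20 nM camptothecin, exposed to pin-transferred compounds, and grown at 37 °C for at least 48 hr. Viability was read as ATP luminescence.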
Each line names hits and unclear results; the compound was inactive in the other large screens. Calls follow the shape of the dose curve; as a rule, active = well fitted curve in the direction sought with a large enough effect; inconclusive = small, poorly fitted or top-dose-only effect, or another doubt; inactive = no such curve, though single readings can be large; an effect the other way counts as inactive or inconclusive.

O=C(CSc1ccc2ccccc2n1)c1ccccc1	TDP1 cell noCPT inconclusive (no result: TDP1 block)
CC1CN(S(=O)(=O)c2cccc(C(=O)Nc3cc(Cl)ccc3N3CCOCC3)c2)CC(C)O1 (stereo unspecified)	TDP1 cell noCPT 15µM, DT40 TDP1 CPT inconclusive (no result: RORgamma inh, Gal4-VP16 FLuc)
O=C(c1ccc(C(F)(F)F)cc1)C1CCCN(C(=O)Cn2cncn2)C1 (stereo unspecified)	none
CCN(CC)S(=O)(=O)c1ccc(-c2cn3ccccc3n2)cc1	TDP1 cell noCPT 15µM, DT40 TDP1 CPT inconclusive (no result: RORgamma inh, TDP1 block, Gal4-VP16 FLuc)
CN1CCN(C(=O)c2cnn(-c3cccc(F)c3)c2C2CCN(C(=O)OC(C)(C)C)CC2)CC1	none (no result: RORgamma inh, Gal4-VP16 FLuc)
O=C(O)c1cccc(NC(=S)NC(NC(=O)c2ccco2)C(Cl)(Cl)Cl)c1 (stereo unspecified)	none
O=C(CCCC(=O)N1CCc2ccccc21)N1CCc2ccccc21	none
O=C(OCC(=O)N1CCN(c2ccccc2)CC1)c1cc(F)c(F)cc1Cl	none (no result: RORgamma inh, TDP1 block, Gal4-VP16 FLuc)
O=C(Nc1ccc2c(c1)OCCO2)c1ccccc1F	RORgamma inh inconclusive, TDP1 cell noCPT 15µM, Gal4-VP16 FLuc inconclusive, DT40 TDP1 CPT 7.3µM
Oc1c(/C=C/C=C/C=Nc2ccccc2)sc(=S)n1Cc1ccccc1	TDP1 cell noCPT 20.6µM, DT40 TDP1 CPT inconclusive (no result: TDP1 block)
COC(=O)c1cc(=O)n(-c2ccccc2)c(=Nc2ccccc2)s1	RORgamma inh inconclusive, TDP1 cell noCPT 23.1µM, Gal4-VP16 FLuc inconclusive, DT40 TDP1 CPT inconclusive
COC(=O)c1c(C(=O)OC)c(-c2ccccc2)n2c1CCC2	none
COc1ccc(C(=O)O/N=C(\N)Cc2ccc(Cl)cc2)cc1OC	RORgamma inh inconclusive, TDP1 cell noCPT 21µM, Gal4-VP16 FLuc 16µM, DT40 TDP1 CPT 16µM
CC1CCC(N2CC(=O)N(C3CCCC3)C(c3ccc(Cl)cc3)C2=O)CC1 (stereo unspecified)	TDP1 cell noCPT 16µM, DT40 TDP1 CPT inconclusive (no result: RORgamma inh, Gal4-VP16 FLuc)
CCOC(=O)c1[nH]c2c(c1-c1ccccc1)C(=O)CC(c1ccc(OCC)cc1)C2 (stereo unspecified)	none
CC(Cc1cccnc1)NC(=O)c1cc(COc2c(F)cccc2F)on1 (stereo unspecified)	TDP1 cell noCPT inconclusive, DT40 TDP1 CPT inconclusive
Cc1cccc(C(=O)NC(=S)Nc2cccc3nc(C)ccc23)c1	RORgamma inh 7.1µM, TDP1 cell noCPT inconclusive, Gal4-VP16 FLuc 10µM, DT40 TDP1 CPT inconclusive
COc1ccc(-c2nnc(SCC(=O)NCCc3ccccc3)nc2-c2ccc(OC)cc2)cc1	TDP1 cell noCPT inconclusive, DT40 TDP1 CPT inconclusive (no result: RORgamma inh, Gal4-VP16 FLuc)
CC(=O)c1ccc(Nc2nc(C(C)N)cs2)cc1 (stereo unspecified)	none (no result: RORgamma inh, TDP1 block, Gal4-VP16 FLuc)
Cc1ccc(S(=O)(=O)N(CCc2ccccc2)CC(=O)Nc2ccc(Br)cc2)cc1	TDP1 cell noCPT 16µM, DT40 TDP1 CPT inconclusive (no result: RORgamma inh, Gal4-VP16 FLuc)
O=C(Cn1cnc2c(nnn2-c2cccc(Cl)c2)c1=O)N1CCOCC1	none
CCOC(=O)c1cc(-c2ccccc2)nc2c1c(C)nn2-c1ccccn1	RORgamma inh 4µM, TDP1 cell noCPT inconclusive, Gal4-VP16 FLuc 11µM, DT40 TDP1 CPT inconclusive
N/C(CCS(=O)(=O)c1ccc(Cl)cc1)=N\OC(=O)c1ccc(Cl)cc1	TDP1 cell noCPT 21µM, DT40 TDP1 CPT inconclusive (no result: TDP1 block)
COc1cccc(NC(=O)CSc2nc3ccccc3c(=O)n2CCCC(=O)NCCCN2CCOCC2)c1	none
Cc1ccc(S(=O)(=O)N2C[C@H]3[C@H]4C(=O)N(c5ccccc5)C(=O)[C@H]4C[C@H](OC(=O)NCC4CCCCC4)[C@@]3(O)C2)cc1	none (no result: RORgamma inh, TDP1 block, Gal4-VP16 FLuc)
CSCCC(NS(=O)(=O)c1ccc(Cl)cc1)C(=O)OCC(=O)c1c(C)[nH]c2ccccc12 (stereo unspecified)	RORgamma inh inconclusive, TDP1 cell noCPT 14.6µM, Gal4-VP16 FLuc 15.8µM, DT40 TDP1 CPT inconclusive
Cc1nc2ccccc2n1CC(O)COc1ccc(Br)cc1 (stereo unspecified)	RORgamma inh inconclusive, TDP1 cell noCPT 18.4µM, Gal4-VP16 FLuc 14.1µM, DT40 TDP1 CPT inconclusive
CCN1CCN(C(c2cccs2)C(C)NC(=S)Nc2cccc(C)c2C)CC1 (stereo unspecified)	RORgamma inh 11.2µM, TDP1 cell noCPT inconclusive, DT40 TDP1 CPT inconclusive
O=C(CSCc1ccco1)NC1CCCC1	none
CN(C)S(=O)(=O)c1cccc(NC(=O)c2ccccc2SCC(=O)N2CCCC2)c1	TDP1 cell noCPT inconclusive (no result: RORgamma inh, TDP1 block, Gal4-VP16 FLuc)
CCOc1cc(C(=S)N2CCOCC2)ccc1OC(=O)/C=C/c1ccc(OC)c(OC)c1	RORgamma inh inconclusive, TDP1 cell noCPT inconclusive
COc1ccccc1NC(=O)c1c(NC(=O)c2cccs2)sc2c1CCC(C(C)(C)C)C2 (stereo unspecified)	none (no result: RORgamma inh, TDP1 block, Gal4-VP16 FLuc)
